Screens as filed in PubChem.
VLA-4 allo ag = allosterically activates the human VLA-4 integrin. activation, % at 10 µM (by protocol). 24,000 tested, under 10 active. Jurkat cells, LDV-FITC binding, flow cytometry. P13612. AID 528;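 active means fluorescent ligand binding to cells raised by more than 40% of the manganese-induced maximum; inconclusive means compound's own fluorescence above 85% of the ligand control signal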
FPRL1 ligand = ligands of human FPRL1, also counter-screen for FPR ligands; P25090; FPRL1-expressing cells, fluorescent ligand binding inhibition, flow cytometry; inhibition, % (concentration not given with the values); 24,000 tested, 0.3% active; AID 441
Jurkat autofluor = autofluorescence counter-screen for VLA-4 integrin assays; 24,000 tested, 0.61% active; fluorescence ratio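 (tested at 10 µM compound in the well)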; Jurkat cells, compound autofluorescence, flow cytometry; active compounds read high; 1 = vehicle-only cell background; AID 576;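 active means fluorescence ratio above 2.44, which is 1 plus 3 SD of all ratios; inconclusive means signal too bright to measure linearly, ratio around 10 or more; inactive means fluorescence ratio below 2.44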;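 further: green fluorescence of cells measured with 488 nm excitation and 530 nm emission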
LNCaP diff act = activators of LNCaP prostate cell differentiation | flow cytometry side scatter, 4 d | side scatter shift, % at 10 µM | 24,000 tested, 0.56% active;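 active means side scatter shift above 30%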;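 further: androgen-responsive LNCaP prostate cancer cells in charcoal-stripped serum medium; higher shift means more granular cells and more differentiation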
VLA-4 antagonist = blocks LDV-FITC ligand binding to Mn2+-activated human VLA-4 integrin. AID 529. Jurkat cells, LDV-FITC binding with Mn2+, flow cytometry; 100% = Mn2+-driven binding gain fully reversed. inhibition, % at 10 µM (by protocol). P13612. 24,000 tested, 0.2% active;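 active means inhibition above 50%; inconclusive means compound itself fluorescent, judged against control cell fluorescence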
FPR binder = human FPR ligand, with FPRL1 counter-screen; FPR-expressing cells, fluorescent ligand binding, flow cytometry; P21462; inhibition, % (concentration not given with the values); 24,000 tested, 0.74% active; AID 440
Each line names hits and unclear results; the compound was inactive in the other large screens; ! = a repeat was not active. Compounds with a hit are over-represented: about 2.4% of the library has one in this group of screens. Unless noted, no stated cut-off is given here; in the data, active means inhibition above about 30%; inconclusive means no clear call, values can overlap the other calls; inactive means below that.

Cc1ccc(Cn2ccc(NC(=O)c3cc(CC(C)C)on3)n2)cc1	none
CCN(CC)CCCN1C(=O)C(=O)/C(=C(/O)c2ccccc2)C1c1ccccn1 (configuration not stated)	none
C=CCOc1ccc(C2c3c(oc4ccccc4c3=O)C(=O)N2c2ccccn2)cc1OCC (configuration not stated)	none
COC(=O)c1c(-c2cccs2)csc1NC(=O)CN1CCOCC1	none
CN(CC(O)COc1ccc(OCC(O)CN(C)C2CCCCC2)cc1)C1CCCCC1 (configuration not stated)	LNCaP diff act 37
COc1ccc(NC(=O)CNS(=O)(=O)c2cccc3nonc23)c(OC)c1	none
Nc1nc2n(n1)C(c1ccccc1Cl)CC(c1ccc(F)cc1)N2 (configuration not stated)	VLA-4 allo ag inconclusive, Jurkat autofluor 2.7, VLA-4 antagonist inconclusive
CCOC(=O)Nc1ccc(OC)cc1S(=O)(=O)N1CCCCC1	FPRL1 ligand 51, FPR binder 63
Oc1[nH]c2ccccc2c1/C=N/c1nccs1	VLA-4 allo ag inconclusive, Jurkat autofluor 9.6, VLA-4 antagonist inconclusive
COc1ccc(N2CCN(CCNC(=O)c3cccn4c(=O)c5ccc(Cl)cc5nc34)CC2)cc1	none
CCOC(=O)c1oc2cc(O)ccc2c(=O)c1-c1ccccc1OC	FPR binder 34 (no result: VLA-4 allo ag, Jurkat autofluor, LNCaP diff act, VLA-4 antagonist)
CN1CC=C2C(C#N)=C(N)C(C#N)(C#N)C(c3cccc(Cl)c3Cl)C2C1 (configuration not stated)	VLA-4 allo ag inconclusive, Jurkat autofluor 2.7, VLA-4 antagonist inconclusive
CCOC(=O)C1CCCN(C(=O)c2cc3c(=O)n4cccc(C)c4nc3n2C)C1 (configuration not stated)	none
CSc1nc(N)nc(SCC(=O)c2ccccc2)c1C#N	none
CSc1ccccc1NS(=O)(=O)c1ccccc1	FPR binder 31
Cc1oc2cc3c(C(=O)OCCN(C)C)c(C)oc3cc2c1C(=O)OCCN(C)C	none
COc1ccc(NC(=O)C2C(=O)NC3(C)CC2c2ccccc2O3)cc1 (configuration not stated)	FPRL1 ligand 30
CCN(CC)CCCN1C(=O)C(O)=C(C(C)=O)C1c1ccc(OC)cc1OC (configuration not stated)	none
CCOC(=O)Cn1c(=O)oc2cc(S(=O)(=O)Nc3ccc(N(CC)CC)cc3C)ccc21	VLA-4 allo ag inconclusive, FPRL1 ligand inconclusive, Jurkat autofluor 4.1, VLA-4 antagonist inconclusive
O=C(NCCCN1CCCC1)c1cccc(N2CCCC2=O)c1	none
CCOc1cc2[nH]c(=O)n(CCCCCC(=O)NCc3ccco3)c(=O)c2cc1OCC	VLA-4 antagonist 52 (no result: FPRL1 ligand, LNCaP diff act, FPR binder)
C=CCOc1ccc(C2C(C(=O)c3cccs3)=C(O)C(=O)N2c2nnc(C)s2)cc1 (configuration not stated)	FPR binder 43 (no result: VLA-4 allo ag, Jurkat autofluor, LNCaP diff act, VLA-4 antagonist)
COCCCn1c(=N)c(C(N)=S)cc2c(=O)n3cccc(C)c3nc21	VLA-4 allo ag inconclusive, VLA-4 antagonist inconclusive
O=C(Cn1cnc2c(cnn2-c2ccc(F)cc2)c1=O)OCc1ccccc1	FPRL1 ligand 54, FPR binder 40
CCOc1cc2c(cc1OCC)C(c1cc(OC)c(O)c(OC)c1)NCC2 (configuration not stated)	none
Cc1cc(N2CCOCC2)nc2ccc(NC(=O)CCC(=O)N3CCCC(C)C3)cc12 (configuration not stated)	none
CCc1ccc(C2CC(c3ccc(C)cc3)n3nc(N)nc3N2)cc1 (configuration not stated)	none
CN(C)c1ccc(CNC2CC(C)(C)NC(C)(C)C2)cc1	LNCaP diff act 36
O=S(=O)(c1ccc2oc(-c3ccncc3)nc2c1)c1ccc2oc(-c3ccncc3)nc2c1	none
COc1ccc(S(=O)(=O)Nc2ccccc2SC)cc1C	none
N#Cc1c(N)n(CCNC(=O)c2cccs2)c2nc3ccccc3nc12	VLA-4 allo ag inconclusive, Jurkat autofluor 5.3, VLA-4 antagonist inconclusive
Cn1c(C(=O)N2CCN(c3ccc(Cl)cc3)CC2)cc2c(=O)n(C)c3ccccc3c21	VLA-4 allo ag inconclusive, VLA-4 antagonist inconclusive
COc1cc2ccccc2cc1-c1nnc(COc2ccccc2)o1	VLA-4 allo ag inconclusive, VLA-4 antagonist inconclusive
COc1cc(N2C(=O)NC3CC2(C)Oc2ccccc23)cc(OC)c1OC (configuration not stated)	none
C=CCn1c(C(C)NC(=O)C(C)(C)C)nc2ccccc21 (configuration not stated)	none
COc1ccc(-c2nnc(Nc3nc4c(OC)cccc4s3)o2)c(OC)c1	VLA-4 antagonist 68, FPR binder 62
Cc1ccccc1-n1c(=O)cc(N2CCC3(CC2)OCCO3)[nH]c1=O	none
CCN1C(=O)/C(=C2\SC(=S)N(CCCOC)C2=O)c2ccccc21	FPRL1 ligand 33 (no result: VLA-4 allo ag, Jurkat autofluor, LNCaP diff act, VLA-4 antagonist)
CCCCN(CC)CCNC(=O)c1cc2c(C)nc3ccccc3c2o1	none
COc1ccccc1/C=c1\sc2nc(-c3ccco3)nn2c1=O	none
COc1ccccc1Oc1c(C)oc2cc(OC(=O)c3ccco3)ccc2c1=O	FPR binder 93 (no result: VLA-4 allo ag, Jurkat autofluor, LNCaP diff act, VLA-4 antagonist)
CCOC(=O)N1CCN(c2cc(NCCC(=O)O)c3c4c(onc24)-c2ccccc2C3=O)CC1	VLA-4 allo ag inconclusive, FPRL1 ligand 61, Jurkat autofluor 4.6, VLA-4 antagonist inconclusive, FPR binder 32
O=C(CCn1c(=S)[nH]c2cc3c(cc2c1=O)OCO3)NCCN1CCCC1	none
Cc1nc2cc(Cl)c(Cl)cc2nc1C	VLA-4 allo ag inconclusive, Jurkat autofluor 3.1, VLA-4 antagonist inconclusive
CCN(CC)c1ccc(-c2c(C#N)c(N)nc(OC)c2C#N)cc1	VLA-4 allo ag inconclusive, Jurkat autofluor 8.2, VLA-4 antagonist inconclusive
CCOC(=O)CCCCC(=O)c1[nH]c(=O)[nH]c1CSc1nc2ccccc2[nH]1	VLA-4 antagonist 55
O=C(O)c1cc2nc(C3CC3)cc(C(F)(F)F)n2n1	none
Cc1cc(C)n(CCc2nc3c4ccccc4n(CC(=O)Nc4ccc(Cl)cc4F)c(=O)n3n2)n1	none
COc1ccc(-c2nnc(Nc3nc4c(OC)cccc4s3)o2)cc1	VLA-4 antagonist 66, FPR binder 52
CCOC(=O)N1CCN(c2c(NCCCN(CC)Cc3ccccc3)c(=O)c2=O)CC1	none
CCC(SC1=Nc2ccccc2C2=NC(CC(C)C)C(=O)N12)C(=O)Nc1ccc2c(c1)OCO2 (configuration not stated)	VLA-4 allo ag inconclusive, VLA-4 antagonist inconclusive, FPR binder 58
CC(=O)c1cccc(NC2c3ccccc3C(=O)N2Cc2ccc3c(c2)OCO3)c1 (configuration not stated)	VLA-4 allo ag inconclusive, LNCaP diff act 30, VLA-4 antagonist inconclusive
COc1ccc(CCNC(=O)C2CCN(S(=O)(=O)c3cc(OC)ccc3OC)CC2)cc1	none
Cn1c(Cn2c(=O)sc3ccccc32)nnc1SCc1ccccc1	none
